The results in this text go back to PubChem BioAssay AID697 (Columbia University Molecular Screening Center, 2007).

Out of some 96,000 compounds screened, about 100 (0.1%) were called active. Only a selection was taken, and actives are over-represented in it overall. A number with no mark means an inactive call.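 The calls were made as follows: active = activation at 2 µM above a set limit, the mean plus 5 SD (cut at about 37% in these data); inactive = the rest.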

Sequence of Tyrosine-protein phosphatase non-receptor type 22 (Homo sapiens) (Q9Y2R2 whole entry, looked up): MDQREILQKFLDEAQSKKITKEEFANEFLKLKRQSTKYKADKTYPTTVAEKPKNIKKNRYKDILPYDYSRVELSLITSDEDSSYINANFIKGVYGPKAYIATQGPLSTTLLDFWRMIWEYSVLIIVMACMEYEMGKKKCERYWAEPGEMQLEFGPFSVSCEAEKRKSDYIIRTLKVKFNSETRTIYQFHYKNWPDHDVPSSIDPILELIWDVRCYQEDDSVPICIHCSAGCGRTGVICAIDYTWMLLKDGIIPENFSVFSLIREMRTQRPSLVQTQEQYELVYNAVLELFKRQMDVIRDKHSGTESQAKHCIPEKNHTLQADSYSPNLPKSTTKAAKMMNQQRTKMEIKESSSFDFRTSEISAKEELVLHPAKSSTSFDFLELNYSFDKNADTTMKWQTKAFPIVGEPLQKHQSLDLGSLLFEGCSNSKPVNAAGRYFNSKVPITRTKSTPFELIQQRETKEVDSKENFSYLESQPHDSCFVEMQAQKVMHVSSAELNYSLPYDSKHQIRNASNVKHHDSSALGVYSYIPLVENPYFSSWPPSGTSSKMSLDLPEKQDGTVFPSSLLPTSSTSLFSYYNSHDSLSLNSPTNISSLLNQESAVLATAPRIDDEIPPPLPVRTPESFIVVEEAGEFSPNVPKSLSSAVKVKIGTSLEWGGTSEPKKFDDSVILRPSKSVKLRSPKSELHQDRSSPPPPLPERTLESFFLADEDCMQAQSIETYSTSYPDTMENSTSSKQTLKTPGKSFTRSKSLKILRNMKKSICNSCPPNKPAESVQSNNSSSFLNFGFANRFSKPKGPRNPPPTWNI

The assay concerns the target Tyrosine-protein phosphatase non-receptor type 22 (Homo sapiens) (UniProt Q9Y2R2). The assay is described as follows: enhancers of human PTPN22 catalytic activity – biochemical, DiFMUP fluorescence, 2 µM, primary screen (AID 697). To be noted: recombinant LYP, at 2 µM, hits give high values, 0 = plate median, 100 = signal doubled.
Consider `CC1(C)OC(=O)N2CCc3ccccc3C21C` (configuration not stated), for which the activation was -7.1%.
As for `CN(C(=O)CC(NC(=O)c1ccccc1)(c1ccccc1)c1ccccc1)c1ccccc1`, the figure is -4.3%.
The value for `COCCn1c(=S)[nH]c2cc(C(=O)NCCc3ccc(OC)c(OC)c3)ccc2c1=O` was -10.7%; that for `O=C(NCCCn1ccnc1)Nc1ccc(Cl)cc1Cl` was 0.8%; that for `Cc1ccc(N2C(=O)CC(Sc3ncn[nH]3)C2=O)cc1` (configuration not stated) was -8.7%.
As to `O=C1CC(C(F)(F)C(F)(F)C(F)(F)C(F)(F)F)=Nc2ccccc2N1`, the activation was 1.9%.
As for `O=C(Oc1ccccc1C(=S)N1CCCCC1)c1cc([N+](=O)[O-])cc([N+](=O)[O-])c1`, the figure is -4.4%.
The value for `N#CCSc1nc2ccc(N3CCOCC3)cc2c(=O)n1CCc1ccccc1` was 3.3%.
The value for `CC(C)(CCl)C(=O)Nc1ccc(Sc2ccc(F)cc2)cc1` was 1.3%; that for `CCCCN(CC)CCNC(=O)c1[nH]c(C)c(C(C)=O)c1C` was 1.3%; that for `CCOc1c2ccc(C(=O)NCc3ccc(OC(F)(F)F)cc3)cc2nn1C` was 10%.
On to `O=C(NN1C(=O)C2C3C=CC(C4CC34)C2C1=O)c1ccc(Cl)cc1` (configuration not stated), for which the activation is 3.3%.
On to `CC1=NN(/C(=N\c2nnc(C)s2)Nc2ccccc2)[C@H](c2ccc(C)cc2)S1`, for which the activation was -6.4%.
As to `CCSc1nnc(-c2cc3c(s2)-c2ccccc2CC3)o1`, the activation was -3.7%.
The value for `O=C(Nc1ccc2nc3n(c(=O)c2c1)CCCCC3)c1ccccc1Cl` was -2.7%; that for `COc1cc(/C=C(\C#N)c2nc3c(s2)CC(C)CC3)ccc1O` (configuration not stated) was -3.9%; that for `CC1(C)CC(=O)C=C(N2CCCC2)C1` was -1.1%.
The value for `CS(=O)(=O)N(Cc1ccc(Cl)cc1)c1ccc(C(=O)NCCSCc2ccco2)cc1` was 10.1%.
The value for `COc1cc2c(cc1OC)C(C(C)C)=NC(C)(C)C2` was 12.3%.
For `CC1(C)Cc2cccc(OCC(N)=O)c2O1`, the activation is -3.7%.
As for `COc1ccccc1C(=O)N1CC2(C)CC1CC(C)(C)C2` (configuration not stated), the figure is -6%; as for `C=CCNC(=O)c1cc2nc(C3CC3)cc(C(F)F)n2n1`, -5.5%; as for `O=C(NC1CCC(O)CC1)c1ccc(S(=O)(=O)NCc2ccco2)cc1` (configuration not stated), 8.1%.
The value for `O=C(Nc1ccc(Br)cc1)C1CCC(=O)N1Cc1ccccc1Cl` (configuration not stated) was -2.1%; that for `CCn1c(O)c2ccc(C(=O)N=NC(=O)c3cccnc3)cc2c1O` was 0.7%.
As for `C/C(=N\NC(=O)c1ccc(C)cc1)C1C(=O)c2ccccc2C1=O`, the figure is -6.7%; as for `CCn1c(C)nc2c1C(=O)c1ccccc1C2=O`, -0.9%.
Consider `CC1(C)CCc2nc(SCc3ccccc3)c(C#N)cc2C1`, for which the activation is 7.1%.
As for `N#Cc1ccccc1CN1C(=O)S/C(=C/c2cccn2-c2cccc(C(=O)O)c2)C1=O`, the figure is -30.2%; as for `COc1cc(C(=S)N2CCOCC2)cc(OC)c1OC(=O)c1cc([N+](=O)[O-])cc([N+](=O)[O-])c1`, -4.3%.
On to `CN(C)C(CNC(=O)CCCOc1ccccc1)c1ccco1` (configuration not stated), for which the activation is -1%.
For the compound `Cc1noc(NS(=O)(=O)c2ccc(N/C=C/C(=O)c3ccccc3)cc2)c1C`, the activation is 1.5%.
Consider `CCC(C)NC(=O)c1cc(Cl)ccc1OC` (configuration not stated), for which the activation was 7%.
As for `COC(=O)CSc1nc2c(c(C3CC=CCC3)c1C#N)CCC2` (configuration not stated), the figure is -5.9%; as for `CC(C)(C)NC(=O)Cn1c(SCC(=O)Nc2nccs2)nc2ccccc21`, 8%; as for `FC(F)(F)c1cnc(Oc2ccccc2-c2nnc(-c3ccc(Cl)cc3)o2)c(Cl)c1`, 4.7%.
As for `Cc1ccc(-c2nn(-c3ccccc3)cc2/C=N/NC(=O)c2ccc3c(c2)OCO3)cc1`, the figure is -4.4%.
As for `CC1=CC(C)(C)NC(=S)N1c1ccccc1`, the figure is -7.5%.
As for `O=C(CCN1CCc2ccccc2C(O)(c2ccccc2)C1)c1ccc2c(c1)OCCO2` (configuration not stated), the activation is -5.7%.
For the compound `Cc1ccc(C2=CSC3=NS(=O)(=O)CCN23)cc1C`, the activation was -4.4%.
`Cc1cc(C)c(S(=O)(=O)N2C=CC(C(F)(F)F)=NCC2)c(C)c1`: the activation was 16.2%.
As for `CCc1ccc(C(=O)CSc2nnc(C)c(=O)[nH]2)cc1`, the activation was -2.7%.
The value for `Cc1noc(C)c1C(=O)N1CCOCC1` was 33%.
On to `CSCCC(NS(=O)(=O)c1ccc2c(c1)oc(=O)n2C)C(=O)NC1CCCc2ccccc21` (configuration not stated), for which the activation is -8.6%.
As for `O=C(O)C1CC=CCC1C(=O)Nc1ccccc1C(=O)N1CCN(c2ccccc2)CC1` (configuration not stated), the figure is -3.2%.
Consider `O=C(O)CSCc1ccc(C(=O)O)o1`, for which the activation is -1.8%.
Take `O=C(Nc1ccccc1)OCc1cn(-c2ccc(Cl)cc2)nn1`: the activation is -1.5%.
As for `CCOC(=O)N1CCC(N(CCOC)C(=O)Nc2ccc(C)c(C)c2)CC1`, the figure is -11.9%; as for `O=C(NC1CCCCC1)c1ccc(CNc2c(N3CCOCC3)c(=O)c2=O)cc1`, 10.2%.
Consider `Cc1ccc(NS(=O)(=O)c2c(C)[nH]c(=O)[nH]c2=O)cc1C`, for which the activation was 0.8%.
As for `COc1ccc(CCN(C(=O)COc2ccccc2)c2nc(-c3ccccc3)cs2)cc1OC`, the figure is -13.3%.
For the compound `CCN(CC)C(=O)CC1(c2ccccc2OC)CCOC(C(C)C)C1` (configuration not stated), the activation was 4.3%.
As for `N#Cc1ccc(Oc2cc(C(F)(F)F)nc(-c3ccccn3)n2)cc1`, the figure is -2.8%.
The value for `C/C(=N/NC(=O)c1ccc(NC(=O)c2ccc(F)cc2)cc1)c1ccccc1` was -1.9%; that for `Cc1cc(C)cc(N(CC(=O)N2CC=C(c3ccccc3)CC2)S(=O)(=O)c2c(C)noc2C)c1` was -2.1%.
Take `COc1ccc(CNc2ccc3c(c2)CCC3)cc1OC`: the activation was -10.3%.
As for `CC(=O)NC1=NN(C(C)=O)C(C)(c2ccc(Cl)s2)S1` (configuration not stated), the figure is 5.6%; as for `Cc1cc(Nc2ccccc2)n(CCC#N)n1`, -4.9%; as for `O=C(c1ccccc1)c1cc(-c2ccccn2)c(N2CCOCC2)s1`, 6.1%.
The value for `CCCc1nc2ccccc2c(C(=O)OCC(=O)c2ccc3c(c2)NC(=O)CO3)c1CC` was 3.9%.
The value for `CC(=O)C1=C(C)NC(C)=C(C(C)=O)C1c1cn(-c2ccccc2)nc1-c1cccs1` was -3.9%.
With `CO/N=C/c1ccc(N2CCN(C(=O)c3cccc(Cl)c3)CC2)c([N+](=O)[O-])c1`, the activation was -0.2%.
